These results are taken from PubChem BioAssay (EPA / NIEHS).

The target in assay [1] is Cellular tumor antigen p53 (Homo sapiens) (UniProt P04637). The assay can be described thus: TOX21_p53_BLA_p2_ratio: Tox21 HCT-116 p53 Agonism Beta-lactamase Assay, Ratio, Phase 2 (AID 2283592). In short, it runs like this: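 Cleaved-to-uncleaved substrate ratio (460 vs 530 nm) measured in HCT116 cells with an inducible beta-lactamase reporter linked to p53 activity. Compounds incubated 16 h at 37C before 2 h room-temperature CCF4-AM loading.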

Assay [2] has the same target. Nature of the assay: TOX21_p53_BLA_p3_ratio: Tox21 HCT-116 p53 Agonism Beta-lactamase Assay, Ratio, Phase 3 (AID 2283596). In short, it runs like this:
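Cells were seeded at 4000/well, rested 5 h at 37C, then dosed with DMSO compound solutions (217-fold dilution) for 16 h. CCF4-AM substrate was loaded for 2 h at room temperature, and the 460/530 nm emission ratio was fitted for gain of signal versus DMSO.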

Assay [3] can be described thus: TOX21_p53_BLA_p4_viability: Viability Assessment in the Tox21 HCT-116 p53 Agonism Beta-lactamase Assay, Phase 4 (AID 2283597).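 Also: hits lower the luminescence signal meaning cytotoxicity.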 In short, it runs like this: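 Viability is taken as cellular ATP: after 16 h compound exposure of HCT116 cells and a 2 h room-temperature CCF4-AM substrate step, CellTiter-Glo reagent is added and luminescence is measured 30 min later.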

The target of assay [4] is Cellular tumor antigen p53 (Homo sapiens) (UniProt P04637). Nature of the assay: TOX21_p53_BLA_p5_ratio: Tox21 HCT-116 p53 Agonism Beta-lactamase Assay, Ratio, Phase 5 (AID 2283599). In outline: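 Beta-lactamase reporter ratio (blue 460 nm over green 530 nm, 405 nm excitation) after 2 h CCF4-AM loading, in HCT-116 cells exposed 16 h at 37 C to compounds pinned at 217-fold dilution. Increases relative to DMSO baseline scored.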

Assay [5] has the same target. Nature of the assay: TOX21_p53_BLA_p4_ratio: Tox21 HCT-116 p53 Agonism Beta-lactamase Assay, Ratio, Phase 4 (AID 2283601). In short, it runs like this:
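Signal is the blue/green (460nm/530nm) ratio of cleaved versus uncleaved CCF4-AM substrate, read after 2 h substrate loading. Cells were HCT116 carrying the p53-responsive beta-lactamase reporter, dosed 16 h at 37C, 5% CO2; CellTiter-Glo measured in parallel.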

Assay [6] can be described thus: TOX21_p53_BLA_p5_viability: Viability Assessment in the Tox21 HCT-116 p53 Agonism Beta-lactamase Assay, Phase 5 (AID 2283600). In outline:
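Viability is taken from cellular ATP content, measured by luciferase luminescence in the same wells after the beta-lactamase ratio read. Cells are seeded at 4000 per well and exposed to DMSO-dissolved compounds, diluted 217-fold, for 16 h.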

SMILES strings stand for the structures. Inconclusive results are not listed. Activity calls are given as the source filed them. The calls were made as follows: active = hit-call score of the fitted dose curve at least 0.9, where 1 is the maximum; inconclusive = response in the unintended direction; inactive = score below 0.9.

Cellular tumor antigen p53 (Homo sapiens), sequence (P04637 whole entry, looked up): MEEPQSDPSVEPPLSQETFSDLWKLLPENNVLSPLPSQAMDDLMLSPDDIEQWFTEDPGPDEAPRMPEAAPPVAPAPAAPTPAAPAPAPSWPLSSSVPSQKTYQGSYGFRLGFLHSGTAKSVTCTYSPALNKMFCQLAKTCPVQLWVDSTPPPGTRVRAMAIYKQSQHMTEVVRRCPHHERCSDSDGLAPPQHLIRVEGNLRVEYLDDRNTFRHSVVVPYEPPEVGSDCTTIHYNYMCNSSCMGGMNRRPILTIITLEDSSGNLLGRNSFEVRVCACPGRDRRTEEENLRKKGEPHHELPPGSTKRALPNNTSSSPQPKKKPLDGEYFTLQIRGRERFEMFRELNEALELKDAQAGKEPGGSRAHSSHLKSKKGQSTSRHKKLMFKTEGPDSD

Turning to `COc1cc2c(cc1OC)[C@@H](c1ccccc1)CN(C)CC2`, the outcome in assay [1], in assay [2], in assay [3], in assay [4] and in assay [5] was inactive.

Take `CC=C(Cl)Cl`: the result in assay [1], in assay [2], in assay [3], in assay [4] and in assay [5] was inactive.

Turning to `O=C(c1ccc2c(c1)C(=O)OC2=O)c1ccc2c(c1)C(=O)OC2=O`, the result in assay [1], in assay [2], in assay [3], in assay [4] and in assay [5] was inactive.

Regarding `O=C(O)CCCCCCC(=O)O`, the outcome in assay [1], in assay [2], in assay [3], in assay [4] and in assay [5] was inactive.

Regarding `[O-][n+]1ccccc1SSc1cccc[n+]1[O-]`, the outcome in assay [1], in assay [3], in assay [4], in assay [6] and in assay [5] was inactive. Also, in assay [2], the AC50 was 9.52 µM (active).

As for `O=C[O][Al]([O]C=O)[O]C=O`, the result in assay [1], in assay [2], in assay [3], in assay [4] and in assay [5] was inactive.

`CC(=O)Oc1cc(C(F)(F)F)ccc1C(=O)O`: the outcome in assay [1], in assay [2], in assay [3], in assay [4], in assay [6] and in assay [5] was inactive.

Consider `CCN(CC)CCNC(=O)COc1ccc(OC)cc1`, for which the outcome in assay [1], in assay [2], in assay [3], in assay [4], in assay [6] and in assay [5] was inactive.

For `O=C1c2ccccc2C(=O)c2c1ccc(O)c2O`, the outcome in assay [1], in assay [2], in assay [3], in assay [4], in assay [6] and in assay [5] was inactive.

On to `O=C(CN1CCNCC1)NC1CCCCC1`, for which the result in assay [1], in assay [2], in assay [3], in assay [4], in assay [6] and in assay [5] was inactive.

Take `OCl`: the outcome in assay [1], in assay [2], in assay [3], in assay [4] and in assay [5] was inactive.

For `CC(=O)O[C@H]1CC[C@@]2(C)C(=CC[C@@H]3[C@@H]2CC[C@]2(C)C(c4cccnc4)=CC[C@@H]32)C1`, the outcome in assay [1], in assay [2], in assay [3], in assay [4] and in assay [5] was inactive.

For the molecule `C=CCOC(=O)CCCCCCCC`, the outcome in assay [1], in assay [2], in assay [3], in assay [4], in assay [6] and in assay [5] was inactive.

As for `CNC(=O)[C@H](Cc1c[nH]c2ccccc12)NC(=O)[C@@H](CC(=O)NO)CC(C)C`, the result in assay [1], in assay [2], in assay [3], in assay [4], in assay [6] and in assay [5] was inactive.

Take `O=c1c(O)c(O)c1=O`: the result in assay [1], in assay [2], in assay [3], in assay [4] and in assay [5] was inactive.

In the case of `C[Si](Cl)(c1ccccc1)c1ccccc1`, the result in assay [1], in assay [2], in assay [3], in assay [4] and in assay [5] was inactive.

Regarding `COc1ccc(/C=C/C(=O)O)cc1`, the result in assay [1], in assay [2], in assay [3], in assay [4], in assay [6] and in assay [5] was inactive.

As to `O=C1CCCc2c1cc1ccc3cccc4ccc2c1c34`, the outcome in assay [1], in assay [3], in assay [4] and in assay [5] was inactive. The AC50 in assay [2] is 62.5 µM (active).

As to `FC(F)(F)c1cccc(Cl)c1`, the outcome in assay [1], in assay [2], in assay [3], in assay [4], in assay [6] and in assay [5] was inactive.

Regarding `CN1CCCN(C(c2ccccc2)c2ccc(Cl)cc2)CC1` (centres undefined), the outcome in assay [1], in assay [2], in assay [4], in assay [6] and in assay [5] was inactive. For the same molecule, in assay [3], the concentration at half-maximal activity (AC50) is 34.8 µM (active).

For the molecule `CC(C)(O)c1ccccc1`, the outcome in assay [1], in assay [2], in assay [3], in assay [4] and in assay [5] was inactive.

Turning to `O=C(CCN1CCC(c2ccccc2)C1)c1ccc2c(c1)OCCO2` (centres undefined), the result in assay [1], in assay [2], in assay [3] and in assay [5] was inactive. The half-maximal activity concentration (AC50) in assay [4] is 41.1 µM (active).

In the case of `Nc1nc2c(ncn2COC(CO)CO)c(=O)[nH]1`, the result in assay [1], in assay [2], in assay [3], in assay [4], in assay [6] and in assay [5] was inactive.

As to `COc1ccc2c(c1OC)C(=O)O[C@@H]2[C@H]1c2c(cc3c(c2OC)OCO3)CCN1C`, the outcome in assay [1], in assay [2], in assay [3], in assay [4] and in assay [5] was inactive.

Consider `Nc1c2c(nc3ccccc13)CCCC2O` (centres undefined), for which the outcome in assay [1], in assay [2], in assay [3], in assay [4] and in assay [5] was inactive.

In the case of `CC1(C)CO[C@@H](CC(=O)O)CN1`, the result in assay [1], in assay [2], in assay [3], in assay [4] and in assay [5] was inactive.

Consider `Cc1c[nH]c2ccccc12`, for which the result in assay [1], in assay [2], in assay [3], in assay [4], in assay [6] and in assay [5] was inactive.

For the molecule `C[N+]1(C)[C@@H]2CC(OC(=O)[C@H](CO)c3ccccc3)C[C@H]1[C@@H]1O[C@@H]12` (some centres undefined), the result in assay [1], in assay [2], in assay [3], in assay [4], in assay [6] and in assay [5] was inactive.

In the case of `CNC(=O)NC`, the result in assay [1], in assay [2], in assay [3], in assay [4] and in assay [5] was inactive.

With `Cc1ccccc1N=O`, the result in assay [1], in assay [2], in assay [3], in assay [4] and in assay [5] was inactive.

Turning to `CCN(CC)C(=O)[C@]1(c2ccccc2)C[C@@H]1CN`, the outcome in assay [1], in assay [2], in assay [3], in assay [4], in assay [6] and in assay [5] was inactive.

Take `OCc1c2ccccc2cc2ccccc12`: the outcome in assay [1], in assay [2], in assay [3], in assay [4] and in assay [5] was inactive.

Consider `CC(C)OC(=O)C(C(=O)OC(C)C)=C1SC=CS1`, for which the result in assay [1], in assay [2], in assay [3], in assay [4], in assay [6] and in assay [5] was inactive.

Regarding `CNC[C@@H]1CC[C@@H](N)[C@@H](O[C@H]2[C@H](O)[C@@H](O[C@H]3OC[C@](C)(O)[C@H](NC)[C@H]3O)[C@H](N)C[C@@H]2N)O1`, the result in assay [1], in assay [2], in assay [3] and in assay [6] was inactive.

`CC(C)COC(=O)OCN1C(=O)CN(CCN2CC(=O)N(COC(=O)OCC(C)C)C(=O)C2)CC1=O`: the half-maximal activity concentration (AC50) is 4.1 µM (active) in assay [1], 4.07 µM (active) in assay [2], 7.4 µM (active) in assay [4] and 3.05 µM (active) in assay [5]. In addition, in assay [3], the molecule was classed as inactive.
